Reference: paper PMC4552634, “A New Set of Chemical Starting Points with Plasmodium falciparum Transmission-Blocking Potential for Antimalarial Drug Discovery” (PLoS ONE, 2015)
Like-named read-outs stand apart in the source and are kept apart here. Screen size: about 13,000 compounds; about 3,200 (25%) showed an effect of 50% or more. Some of the results follow.

System: P. falciparum stage V gametocytes
Parameters: BacTiter-Glo ATP luminescence viability of purified stage V gametocytes in 384-well plates, per cent inhibition versus DMSO
Settings: 48 h, 5 µM, inhibitor

Row | Compound | % Inhibition [%] | % Inhibition (% Inhibition) [%]
1 | O=C(Nc1ccc(N2CCCN(Cc3cccc(F)c3)CC2)cc1)c1cccs1 [TCMDC-135012] | -8.127 | –
2 | CC(=O)Nc1cccc(C(=O)Nc2cccc(-c3ccc(-c4nc5cc(C(F)(F)F)ccc5[nH]4)s3)c2)c1 [TCMDC-132138] | 13.04 | –
3 | CCC(C)(C)c1ccc(OCC(O)CN2CCCCC2)c(C(C)(C)CC)c1 (centres unmarked) [TCMDC-123833] | 2.758 | –
4 | O=C(COc1ccccc1)NC1CCN(c2ccnc3cc(Cl)ccc23)C1 (centres unmarked) [TCMDC-133669] | -12.2 | –
5 | CC[C@H](C)CNC(=O)c1cccc(-c2cccc(CN3CCC(N4CCCC4)CC3)c2)n1 [TCMDC-134224] | 16.22 | –
6 | O=C(Nc1ccc(Cl)c(Cl)c1)Nc1ccc2nccc(N3CCN(Cc4ccccc4)CC3)c2c1 [TCMDC-139649] | 65.98 | –
7 | COc1ccc(C(=O)Nc2ccc(-c3nc4ccc(C)cc4[nH]3)cc2)cc1OC [TCMDC-124358] | 77.27 | –
8 | COc1cccc(CN2CCCC(CCC(=O)Nc3ccc(C(F)(F)F)cc3)C2)c1O (centres unmarked) [TCMDC-124616] | -32.93 | –
9 | COc1cc(Cc2cnc(N)nc2N)cc(OCCn2ccccc2=O)c1OC [TCMDC-137347] | -6.593 | –
10 | Cc1cccc2[nH]c(-c3cccc(-c4cccc(NC(=O)c5cccnc5Cl)c4)c3)nc12 [TCMDC-136839] | 42.83 | –
11 | CCCc1cc(NCc2ccncc2)nc(Nc2ccc(F)cc2)n1 [TCMDC-134012] | 34.89 | –
12 | CN(Cc1cnc2nc(N)nc(N)c2n1)c1ccc(C(=O)NC(CCC(=O)O)C(=O)O)cc1 (centres unmarked) [TCMDC-125488] | – | 31.4
13 | CC(C)N(CC(=O)c1ccc(O)c(C(=O)O)c1)Cc1ccccc1 [TCMDC-131774] | 0.6957 | –
14 | COc1cccc(-c2csc(C(=O)NCC3CCN(Cc4ccc(C(C)(C)C)cc4)C3)c2)c1 (centres unmarked) [TCMDC-134447] | 100.1 | –
15 | N=C(N)c1ccc(NC(=O)c2cc(Sc3ccc(O)c(C(=O)Nc4ccc(C(=N)N)cc4)c3)ccc2O)cc1 [TCMDC-136287] | -39.81 | –
16 | O=C(NCc1ccc(Cl)c(Cl)c1)c1ccc(-c2nc3ccc(F)cc3[nH]2)cc1 [TCMDC-140448] | -30.61 | –
17 | Cc1ccc(Sc2ccc(NC(=O)CN3CCN(C(=O)c4ccco4)CC3)cc2)cc1C [TCMDC-124861] | 2.666 | –
18 | CC(C)NCc1cccc(-c2ccc(NC(=O)c3ccc(F)cc3)cc2)c1 [TCMDC-132666] | -42.89 | –
19 | CCCNCc1ccc(-c2ccc(CN(CCOC)C(=O)c3ccc([N+](=O)[O-])c(C)c3)cc2)nc1 [TCMDC-141544] | 54.62 | –
20 | CN(C(=O)/C=C/c1ccccc1F)C1CCN(CCCCCNC(=O)/C=C/c2ccc(Cl)c(Cl)c2)CC1 [TCMDC-139992] | 46.22 | –
21 | COc1ccc2[nH]c3ccccc3c(=O)c2c1 [TCMDC-123948] | 14.64 | –
22 | O=[N+]([O-])c1cccc(CNC2CCN(Cc3ccc4ccccc4c3)CC2)c1 [TCMDC-141202] | 96.08 | –
23 | CC(C)c1cccc(OCC2CCN(c3ncc(C(=O)NC4CC4)cc3Cl)CC2)c1 [TCMDC-134260] | -10.41 | –

Row | Compound | % Inhibition [%] | % Inhibition (% Inhibition) [%]
24 | Cc1cc(-c2ccc3c(c2)CCN(CCCOc2ccc4c(c2)CCN4C(=O)/C=C/c2ccccc2Cl)CC3)no1 [TCMDC-141470] | 81.48 | –
25 | O=C(NCCN1CCCc2ccccc21)C1CCN(c2nc(-c3ccc(Cl)cc3)no2)CC1 [TCMDC-125165] | 5.616 | –
26 | COc1cc(F)c2ncc(Cl)c([C@H](O)CN3CCC(NCc4cc5c(cn4)OCCO5)CC3)c2c1 [TCMDC-135474] | 10.97 | –
27 | Cc1cccc(N2CCN(C3CCC(NC(=O)c4cc5ccccc5[nH]4)CC3)CC2)c1C (stereo not drawn) [TCMDC-132891] | -4.538 | –
28 | CS(=O)(=O)NCCCNCc1cccc(-c2cccc(-c3nc4cc(C(F)(F)F)ccc4[nH]3)c2)c1.O=C(O)C(F)(F)F [TCMDC-133086] | -10.1 | –
29 | CCCc1cc(OC)c(CC2c3cc(O)c(Cl)cc3C(c3ccccc3)CN2C)cc1OC (stereo not drawn) [TCMDC-137432] | 12.27 | –
30 | O=C(NCc1cccc(F)c1)Nc1ccc(-c2ccc(-c3nc4ccc(C(F)(F)F)cc4[nH]3)cc2)cc1 [TCMDC-133287] | -9.31 | –
31 | Cc1cccc2[nH]c(-c3cccc(-c4cccc(NC(=O)Nc5ccc(Cl)cc5)c4)c3)nc12 [TCMDC-133179] | -25.81 | –
32 | O=C(Nc1ccc(Cl)cc1C(=O)Nc1cccc(F)c1)c1ccc([N+](=O)[O-])cc1 [TCMDC-123788] | -68.85 | –
33 | O=C(NCC1CCN(Cc2ccsc2)C1)c1cc(-c2cccc(C(F)(F)F)c2)cs1.O=C(O)C(F)(F)F (stereo not drawn) [TCMDC-134478] | -49.55 | –
34 | Cc1c(F)cc(C(=O)NC2CC2)cc1-c1ccc2c(cnn2S(=O)(=O)c2ccc(C#N)cc2)c1 [TCMDC-135240] | -5.005 | –
35 | CCCC(C)N(Cc1ccc(C(C)(C)C)cc1)C(=O)c1cccc(C#N)c1 (centres unmarked) [TCMDC-139784] | -24.96 | –
36 | COc1ccc2nccc(NC(=O)OC3CCC(NCc4ccc5c(n4)NC(=O)CS5)CC3)c2c1 (centres unmarked) [TCMDC-141555] | -20.26 | –
37 | Cc1ccc(-n2nc(C)c3c2NC(=O)CSC3c2ccsc2)cc1 (centres unmarked) [TCMDC-124763] | 18.54 | –
38 | OC(CNC1CCCCC1)c1ccc(Cl)c(Cl)c1 (centres unmarked) [TCMDC-123990] | 75.22 | –
39 | CN(C)CCNCc1ccc(-c2ccc3c(Nc4ccc(Cl)cc4F)ccnc3c2)o1 [TCMDC-138391] | 96.42 | –
40 | COc1ccc2nc3cc(Cl)ccc3c(NCCc3ccccc3)c2c1.Cl [TCMDC-137665] | -3.627 | –
41 | O=C(NC1CCCCC1)N(Cc1ccc(-c2cccc(CNCc3ccc4c(c3)OCO4)c2)cc1)C1CCN(Cc2ccccc2)CC1 [TCMDC-140640] | 55.3 | –
42 | CN1CC=C(c2c[nH]c3ccc(OCc4ccccc4)cc23)CC1 [TCMDC-132113] | -6.135 | –
43 | CCN(CC)CCCC(C)Nc1ccnc2ccc(OC)cc12.Cl.O (stereo not drawn) [TCMDC-123888] | 15.61 | –
44 | CCC(C)(C)c1ccc2nc(N)nc(N)c2c1C [TCMDC-137829] | -16.15 | –
45 | Oc1ccc2[nH]cc(C3CCN(CCC(c4ccccc4)c4ccccc4)CC3)c2c1 [TCMDC-139017] | -54.72 | –
46 | O=C(Nc1ccccc1)Nc1cccc(-c2nn3c(OCCN4CCCC4)cccc3c2-c2ccncc2)c1 [TCMDC-135539] | 44.29 | –

Row | Compound | % Inhibition [%] | % Inhibition (% Inhibition) [%]
47 | Cc1cc(CNC(=O)c2ccc(-c3ccc(-c4nc5cc(C(F)(F)F)ccc5[nH]4)s3)cc2)on1 [TCMDC-132481] | -11.54 | –
48 | Cc1cc(NC(=O)NCCN2CCC(NS(=O)(=O)c3ccc(Br)cc3)C2)c2ccccc2n1 (stereo not drawn) [TCMDC-136139] | 5.798 | –
49 | O=S(=O)(Nc1ccc2nccc(N3CCNCC3)c2c1)c1ccc2c(Cl)cccc2c1 [TCMDC-139383] | 15.64 | –
50 | O=C(NCCCCN1CCC(c2ccc3c(c2OCc2ccncc2)CCCC3)CC1)c1ccc(-c2ccc(C(F)(F)F)cc2)cc1 [TCMDC-138733] | 60.19 | –
51 | CCn1c(-c2nonc2N)nc2c(-c3ccccc3)ncc(OCCCCNCCc3ncc[nH]3)c21 [TCMDC-136000] | 104.7 | –
52 | Cc1cc(C(=O)Nc2nc(-c3ccccn3)nc3ccsc23)no1 [TCMDC-135243] | 58.63 | –
53 | O=C(c1ccc(Cl)cc1)C1CCCN(C2CCN(CCc3ccccc3)CC2)C1 (centres unmarked) [TCMDC-124655] | -36.02 | –
54 | CC(C)Cc1nc(N)nc(N)c1-c1ccc(Cl)cc1 [TCMDC-137932] | 19.17 | –
55 | COc1ccc2nccc([C@@H](O)CN3CCC(NCc4cc5ccccc5o4)CC3)c2c1 [TCMDC-140521] | 12.09 | –
56 | C=CCOC(=O)N1CCC(CNCc2ccc(-c3ccc(-c4nc5ccccc5[nH]4)s3)cc2)C1.O=C(O)C(F)(F)F (centres unmarked) [TCMDC-133037] | -14.35 | –
57 | O=C(Cc1cn(-c2ccccc2)nc1-c1ccc(Cl)cc1)Nc1nccs1 [TCMDC-124872] | -9.075 | –
58 | COCCN1CCC(N(CC2(O)CCN(c3ccc(C(F)(F)F)cc3)CC2)C(=O)Cn2c(SCc3cccc(F)c3F)cc(=O)c3ccccc32)CC1 [TCMDC-141629] | 101.7 | –
59 | Cc1[nH]c(C)c(-c2ccc(Oc3ccc(OC(F)(F)F)cc3)cc2)c(=O)c1Br [TCMDC-137325] | – | 14.7
60 | CCc1sc(-c2ccc(C(C)(C)C)cc2)nc1C(=O)NCCCN1CCCC1=O [TCMDC-133692] | 75.07 | –
61 | Cc1cc(C(=O)NC2CCN(Cc3ccccc3)CC2)ccc1-c1nc2ccc(C(F)(F)F)cc2[nH]1 [TCMDC-140120] | -4.747 | –
62 | Cc1nc(-c2nc(NCc3ccncc3)ncc2-c2ccsc2)sc1C [TCMDC-125359] | 15.84 | –
63 | COc1ccc(Nc2nc(NN=Cc3cc(Br)c(O)cc3O)nc(Nc3ccc([N+](=O)[O-])cc3)n2)cc1 [TCMDC-124181] | 28.04 | –
64 | CCOc1ccccc1CNc1nccc(NCc2ccccc2OC)n1 [TCMDC-135119] | 40.21 | –
65 | O=C(Nc1cccc(-c2csc(-c3nc4ccccc4[nH]3)c2)c1)c1cccnc1 [TCMDC-132403] | 77.71 | –
66 | COc1ccc(CN(C)CCCOc2ccc(NC(=O)c3cccc4c(=O)c5cccc(F)c5[nH]c34)cc2)cc1OC [TCMDC-131846] | 60.98 | –
67 | CC(Nc1ncc(-c2ccsc2)c(-c2nccs2)n1)c1ccc2c(c1)OCCO2 (stereo not drawn) [TCMDC-125367] | -15.14 | –
68 | Cc1[nH]c(C)c(-c2ccc(Oc3ccc(OC(F)(F)F)cc3)cc2)c(=O)c1Br [TCMDC-138826] | – | 69.76
